# DUX4 txn inh: DUX4-mediated transcription inhibition. 293T-iDUX4 ZSCAN4-Gaussia luciferase reporter, 24 h; active compounds read low. activity change, negative = inhibition, % (test concentration not listed). 37,000 tested, 0.8% active;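 active means mean inhibition of at least 10% in the main channel, exceeding the control channel by a set limit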;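 further: 0% = median of neutral control wells and -100% = median of positive control wells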
# Starred values were filed as active, the others as inactive; ! = not active in a repeat. This excerpt belongs to a sample that is enriched for hits.
SMILES,DUX4 txn inh
C[C@H](CO)N1C[C@H](C)[C@H](CN(C)Cc2ccc3c(c2)OCO3)OCc2ccccc2-c2ccccc2C1=O,-6
O=C(C1CC1)N1CCCCN2[C@H](CO)[C@H](c3ccc(-c4cccc(F)c4)cc3)[C@@H]2C1,-22*
O=S(=O)(c1ccc(-c2ccccc2)cc1)N1[C@@H]2CNC[C@H]1C2c1ccc(-c2ccccc2)cc1 (stereo partly drawn),9
C[C@@H]1CCCCO[C@H](CN(C)CC2CCCCC2)[C@@H](C)CN([C@H](C)CO)C(=O)c2cc(NC(=O)CCCCCC(=O)Nc3ccccc3N)ccc2O1,0
O=C(c1ccccc1F)N1CC[C@@H]2[C@H](CO)Nc3ccc(C#Cc4ccc(F)cc4)cc3[C@@H]21,-33*
C[C@@H]1CN([C@@H](C)CO)C(=O)c2cc(NC(=O)Cc3ccccc3)ccc2O[C@@H](C)CCCCO[C@H]1CN(C)Cc1ccncc1,-3
C[C@@H]1CN([C@H](C)CO)C(=O)c2c(c3ccccc3n2C)-c2ccccc2CO[C@H]1CN(C)Cc1cccc(O)c1,4
Cc1ccc(S(=O)(=O)N2[C@@H]3CNC[C@H]2C3c2ccc(-c3cccnc3)cc2)cc1 (stereo partly drawn),-1
C[C@@H]1CN([C@H](C)CO)C(=O)c2c(c3ccccc3n2C)-c2ccccc2CO[C@H]1CN(C)Cc1ccc(O)cc1,8
O=C(NCc1ccc(F)cc1)[C@H]1[C@H](CO)[C@H]2Cn3c(cccc3=O)[C@@H]1N2CC1CCCC1,1
C[C@H](CO)N1C[C@H](C)[C@@H](CN(C)C)OCc2ccccc2-c2c(n(C)c3ccccc23)C1=O,3
CN(C)C(=O)c1ccc(-c2ccc3c(c2)[C@H]2[C@H](CCN2C(=O)c2ccccn2)[C@H](CO)N3)cc1,0
O=C(c1ccncc1)N1CC2(C1)[C@@H](c1ccccc1)[C@H](CO)N2C(=O)CC1CC1,4
COc1ccc2c3c([nH]c2c1)[C@H](CO)N(C(C)=O)CC31CCN(Cc2ccccc2Cl)CC1,-8
C[C@H]1CN([C@@H](C)CO)C(=O)CCCn2cc(nn2)CO[C@H]1CN(C)C(=O)Nc1cccc2ccccc12,4
COc1ccc(NC(=O)N2CCCCN3[C@H](C2)[C@H](c2ccc(C#CCC(C)C)cc2)[C@@H]3CO)cc1,15
O=C(C[C@H]1CC[C@H]2[C@@H](COC[C@H](O)CN2CC2CCOCC2)O1)NCc1ccc(Cl)cc1,-29*
C/C=C/c1ccc(C2[C@H]3CNC[C@@H]2N3S(=O)(=O)c2ccccc2C)cc1 (stereo partly drawn),13
C[C@@H]1CN([C@H](C)CO)C(=O)c2c(c3ccccc3n2C)-c2ccccc2CO[C@H]1CN(C)S(=O)(=O)c1ccc(F)cc1,-29*
C[C@@H]1CN([C@H](C)CO)C(=O)c2c(c3ccccc3n2C)-c2ccccc2CO[C@H]1CN(C)S(=O)(=O)c1cccc(C#N)c1,13
COc1ccc2c3c([nH]c2c1)[C@H](CO)N(S(C)(=O)=O)CC31CCN(C(=O)CN(C)C)CC1,17
Cc1cccc(-c2ccc([C@H]3[C@@H](CO)N4CCCCN(S(=O)(=O)c5ccccc5F)C[C@@H]34)cc2)c1,-3
CC(=O)N1CC2(C1)[C@H](c1ccccc1)[C@@H](CO)N2C(=O)c1ccncc1,-6
COc1ccc2c3c([nH]c2c1)[C@@H](CO)N(C(=O)CC1CC1)CC31CN(Cc2ccncc2)C1,14
N#Cc1cccc(-c2ccc([C@@H]3[C@@H](CO)N4CCCCN(Cc5ccccc5F)C[C@H]34)cc2)c1,-33*
SMILES,DUX4 txn inh
COc1ccc(S(=O)(=O)N2[C@@H]3CNC[C@H]2C3c2ccc(-c3ccccc3OC)cc2)cc1 (stereo partly drawn),12
CO[C@@H]1CN(C)C(=O)c2ccc(NS(=O)(=O)c3ccccc3)cc2OC[C@H](C)N(C(=O)NC(C)C)C[C@H]1C,3
CCCNC(=O)[C@H]1[C@H](CO)[C@H]2Cn3c(ccc(-c4cccnc4)c3=O)[C@H]2N1C(=O)c1ccccc1F,0
CCCNC(=O)[C@@H]1[C@@H](CO)[C@@H]2Cn3c(ccc(-c4cccc(F)c4)c3=O)[C@H]1N2Cc1ccccc1F,-5
Cc1cccc(-c2ccc(C3[C@@H]4CNC[C@H]3N4)cc2)c1 (stereo partly drawn),-3
OC[C@H]1[C@@H](c2ccc(C#CC3(O)CCCC3)cc2)[C@H]2CN(Cc3ccncc3)CCCCN21,15
O=C(C[C@H]1CC[C@@H]2[C@H](COC[C@@H](O)CN2CC2CCCCC2)O1)NCc1ccc(Cl)cc1,-5
COc1ccc(C#Cc2ccc([C@@H]3[C@H](CO)N4CCCCN(C)C[C@@H]34)cc2)cc1,-24*
CCN1[C@H](C(=O)N(C)C)[C@@H](CO)[C@@H]2Cn3c(ccc(C4=CCCC4)c3=O)[C@@H]21,2
C[C@@H]1CN([C@@H](C)CO)C(=O)c2c(c3ccccc3n2C)-c2ccccc2CO[C@@H]1CN(C)C(=O)c1ccncc1,1
CN1CCCCN2[C@H](CO)[C@H](c3ccc(C#CC4(O)CCCC4)cc3)[C@@H]2C1,25
CC(C)NC(=O)N1CC[C@H]2[C@@H]1c1cc(C#Cc3cccnc3)ccc1N(C)[C@H]2CO,5
C[C@@H]1CN([C@@H](C)CO)C(=O)Cc2cc(NC(=O)C3CCCCC3)ccc2O[C@H]1CN(C)S(=O)(=O)c1ccc(F)cc1,-1
C/C=C/c1ccc([C@H]2[C@H](CO)N(C(=O)CN(C)C)C23CN(C(=O)C2CCOCC2)C3)cc1,15
CO[C@@H]1CN(C)C(=O)c2ccc(NC(=O)C3CCOCC3)cc2OC[C@@H](C)N(Cc2cccnc2)C[C@@H]1C,1
O=C(CC1CC1)Nc1ccc2c(c1)[C@H]1C[C@H](CC(=O)N3CCCCC3)O[C@@H](CO)[C@H]1O2,10
N#Cc1cccc(-c2ccc(C3[C@@H]4CN(S(=O)(=O)Cc5ccccc5)C[C@H]3N4)cc2)c1 (stereo partly drawn),-41*
COc1ccc(C#Cc2ccc3c(c2)[C@@H]2[C@@H](CCN2C(C)=O)[C@@H](CO)N3)cc1,19
O=C(c1ccc2c(c1)OCO2)N1CC(=O)N2[C@@H](CO)[C@H](c3ccc(C#Cc4ccccc4)cc3)[C@@H]2C1,4
C[C@@H]1CCCCO[C@H](CN(C)C(=O)CCC(F)(F)F)[C@@H](C)CN([C@@H](C)CO)C(=O)c2cc(NC(=O)Cc3ccccc3)ccc2O1,1
C/C=C/c1ccc([C@@H]2[C@@H](CO)N3CCCCN(C(=O)Nc4cc(F)ccc4F)C[C@@H]23)cc1,-13*
COc1ccc(C#Cc2ccc([C@H]3[C@H](CO)N4CCCCN(C)C[C@@H]34)cc2)cc1,-26*
CO[C@@H]1CN(C)C(=O)c2ccc(NC(C)=O)cc2OC[C@H](C)N(Cc2cccnc2)C[C@H]1C,2
COCC#Cc1ccc([C@@H]2[C@@H](CO)N3CCCCN(C(=O)Nc4cc(F)ccc4F)C[C@@H]23)cc1,-1
COc1cccc(C#Cc2ccc3c(c2)[C@H]2[C@H](CCN2C(=O)c2ccccc2F)[C@H](CO)N3)c1,-28*
Cc1ccccc1-c1ccc([C@@H]2[C@H]3CN(C(=O)Nc4cccc(F)c4)CCCCN3[C@H]2CO)cc1,-43*
Cc1noc(C)c1S(=O)(=O)Nc1ccc2c(c1)C(=O)N([C@H](C)CO)C[C@H](C)[C@H](CN(C)Cc1ccc3c(c1)OCO3)O2,2
O=C(c1ccc(F)cc1)N1CC[C@@H]2[C@@H](CO)Nc3ccc(C#Cc4ccc(F)cc4)cc3[C@@H]21,-52*
COc1cccc(-c2ccc([C@H]3[C@H](CO)N4C(=O)CN(C(=O)CN5CCOCC5)C[C@@H]34)cc2)c1,7
COc1ccccc1-c1ccc2c(c1)O[C@H](CN(C)C(=O)Nc1cccc(F)c1)[C@@H](C)CN([C@H](C)CO)S2(=O)=O,1
